This note sets out measurements from PubChem BioAssay AID488977 (Johns Hopkins Ion Channel Center, 2010).

In all, about 310,000 compounds went through this assay and about 1,500 (0.48%) were called active.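 Rule for the calls: active = initial fluorescence not abnormally high and integrated response B-score, plate-corrected, over 3 SD above library mean; inactive = the rest.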 The sample as a whole holds a higher share of actives than the screen did.

In the assay the target is High affinity choline transporter 1 (Homo sapiens) (UniProt Q9GZV3). Kind of assay: CHT positive allosteric modulators, primary screen, cell-based, membrane potential dye, choline EC20 (AID 488977). To be noted: CHT-expressing cells, at 10 µM; B-score: active compounds read high, LV-AA mutant CHT in HEK293 cells unless noted; outcome: LV-AA mutant CHT in HEK293 cells unless noted.
High affinity choline transporter 1 (Homo sapiens), sequence (Q9GZV3 whole entry, looked up): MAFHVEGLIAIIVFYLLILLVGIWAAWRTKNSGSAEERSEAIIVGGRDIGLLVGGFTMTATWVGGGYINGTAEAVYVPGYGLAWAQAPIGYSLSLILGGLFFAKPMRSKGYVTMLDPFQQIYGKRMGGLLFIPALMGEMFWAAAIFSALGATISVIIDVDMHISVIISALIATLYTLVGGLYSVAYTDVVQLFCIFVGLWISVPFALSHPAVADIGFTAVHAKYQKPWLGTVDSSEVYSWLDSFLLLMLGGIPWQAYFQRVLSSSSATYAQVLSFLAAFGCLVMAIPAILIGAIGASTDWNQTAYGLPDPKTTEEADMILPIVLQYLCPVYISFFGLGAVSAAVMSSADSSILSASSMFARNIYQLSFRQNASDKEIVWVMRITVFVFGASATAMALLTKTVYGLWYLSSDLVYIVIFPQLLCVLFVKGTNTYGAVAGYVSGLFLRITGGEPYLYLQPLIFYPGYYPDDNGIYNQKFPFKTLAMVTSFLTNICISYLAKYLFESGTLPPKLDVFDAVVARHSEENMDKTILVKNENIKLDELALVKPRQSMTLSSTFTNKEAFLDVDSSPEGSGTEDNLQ
Regarding `Cc1nc2ccc(N3CCN(C)CC3)cc2nc1C`, the B-score is 6.37 (active).
Still for that read-out and setting: to `C/C(=N/O)c1ccc2ccc3ccccc3c2c1` belongs “inactive”; to `CCCCCn1c(=O)c(C(=O)NCc2ccccc2)c(O)c2ccccc21`, “inactive”.
Still for that read-out and setting: to `O=[N+]([O-])c1cnc2ccc3ccccc3c2c1` belongs “inactive”; to `CC(=O)Nc1ccc(C(=O)C(Cc2ccccc2)N(C)C)cc1` (stereo not given), “inactive”.
Still for that read-out and setting: to `CCCCCn1c(=O)c(C(=O)Nc2c(C)n(C)n(-c3ccccc3)c2=O)c(O)c2ccccc21` belongs 8.71 (active); to `C=CC12CN(C)[C@@H]3C4CO[C@H](C[C@H]41)[C@]1(C(=O)Nc4ccccc41)[C@@H]32` (stereo not given in full), “inactive”.
For the molecule `COC(=O)C1=C(c2cc3ccccc3o2)C[C@@H]2CC[C@H]1N2C(=O)NC1CCCCC1`, the B-score entry is “inactive”.
The same measure, in the same setting: with `CCCCn1c(=O)c(C(=O)Nc2ccccc2Cl)c(O)c2ccccc21` the entry was “inactive”.
With `CCN1CCN(c2ccc([N+](=O)[O-])cc2C#N)CC1`, the B-score entry was “inactive”.
Same read-out and setting: with `CN1CCN(c2cc(N3CCNCC3)ccc2[N+](=O)[O-])CC1` the figure was 8.44 (active).
On the same count and under the same terms, with `COC(=O)C1=C(c2cc3ccccc3s2)C[C@@H]2CC[C@H]1N2C(=O)NCCO` the entry was “inactive”; with `COC(=O)C1=C(c2ccccc2)C[C@@H]2CC[C@H]1N2C(=O)N1CCCCC1`, “inactive”.
`O=C(N/N=C/c1c(O)n(C2CC2)c(=S)[nH]c1=O)c1ccccc1Cl`: the outcome is “inactive [setting not given]”.
As to `CNCC(O)c1cc(F)c(OCc2ccccc2)c(OCc2ccccc2)c1F` (stereo not given), the B-score entry is “inactive”.
